# Measured values taken from the supplement of paper PMC10515830.
# Structures can show the parent of a compound that is named as a salt.
# Experiments:
# Conditions in all cases: 10 µM; exposure time 6 h
# [1] = tested on: Danio rerio larvae (5 dpf); assay: difference in excitability vs DMSO (percentage points); higher = more excitable than DMSO
# How it was run: (§1)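 Wild-type zebrafish larvae at 5 dpf were kept in 96-well plates and exposed for 6 h to 100 µL egg water holding library compound at a final concentration of 10 µM. From 3 h into exposure, the plates were held at 28.5 ℃ and photographed every 6 s through a 3-h programme of moving lines and 100 ms, 400Hz tones. Each behaviour was scored by Z-LaP Tracker, a DeepLabCut model, and averaged over 48 larvae per compound. Every value gives the compound mean minus the vehicle control mean, in percentage points.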
# [2] = tested on: Danio rerio larvae (5 dpf); assay: difference in startle response vs DMSO (percentage points); higher = stronger startle than DMSO
# How it was run: as §1
# [3] = tested on: Danio rerio larvae (5 dpf); assay: difference in activity during first hour vs DMSO (percentage points); higher = more activity than DMSO
# How it was run: as §1
# [4] = tested on: Danio rerio larvae (5 dpf); assay: difference in habituation to acoustic stimuli vs DMSO (percentage points); higher = more habituation than DMSO
# How it was run: as §1
# [5] = tested on: Danio rerio larvae (5 dpf); assay: difference in combined optomotor response to red, green and blue moving lines vs DMSO (percentage points); higher = stronger optomotor response than DMSO
# How it was run: as §1
SMILES,difference in excitability [1],difference in startle response [2],difference in activity during first hour [3],difference in habituation to acoustic stimuli [4],difference [5]
CC(C)NCC(O)c1ccc(O)c(O)c1 (stereo not given) [Isoproterenol (hydrochloride)],-11.9,-6.4,45.9,1.72,6.58
CC(=O)O[C@H]1C(=O)[C@@]2(C)[C@H]([C@H](OC(=O)c3ccccc3)[C@]3(O)C[C@H](OC(=O)[C@H](O)[C@@H](NC(=O)c4ccccc4)c4ccccc4)C(C)=C1C3(C)C)[C@]1(OC(C)=O)CO[C@@H]1C[C@@H]2O [Paclitaxel],-11.7,-1.74,-4.46,3.51,-2.9
CC(C)OC(=O)CCC/C=C\C[C@@H]1[C@@H](CC[C@@H](O)CCc2ccccc2)[C@H](O)C[C@@H]1O [Latanoprost],1.84,-0.286,20.8,3.23,7.08
O=C(O)CCc1nc(-c2ccccc2)c(-c2ccccc2)o1 [Oxaprozin],17.9,-7.37,3.28,-4.84,-6.06
CCc1c2c(nc3ccc(OC(=O)N4CCC(N5CCCCC5)CC4)cc13)-c1cc3c(c(=O)n1C2)COC(=O)[C@]3(O)CC [Irinotecan (hydrochloride hydrate)],13.5,-2.28,0.361,2.44,2.92
C[C@@H]1C[C@H]2[C@@H]3CCC4=CC(=O)C=C[C@]4(C)[C@@]3(F)[C@@H](O)C[C@]2(C)[C@H]1C(=O)CO [Desoximetasone],2.03,4.16,-4.98,2.48,0.705
CCN(CC)CCOC(=O)C1(C2CCCCC2)CCCCC1 [Dicyclomine (hydrochloride)],9.55,-4.86,-8.86,-5.06,-3.96
CC(N)C12CC3CC(CC(C3)C1)C2 (stereo not given) [Rimantadine (hydrochloride)],3.64,-0.673,-3.58,3.17,-3.34
NCCS [Cysteamine (hydrochloride)],4.79,3.78,3.89,0.254,14.5
COc1ccc(CC(C)(C)NC[C@H](O)c2cc(O)cc3c2OCC(=O)N3)cc1 [Olodaterol],10.9,-5.93,11.8,-9.87,3.03
CC[C@H](Nc1ncnc2[nH]cnc12)c1nc2cccc(F)c2c(=O)n1-c1ccccc1,5.3,1.19,-0.052,-0.933,2.36
COc1cc([C@@H]2c3cc4c(cc3[C@@H](O[C@@H]3O[C@@H]5CO[C@@H](c6cccs6)O[C@H]5[C@H](O)[C@H]3O)[C@H]3COC(=O)[C@H]23)OCO4)cc(OC)c1O [Teniposide],-5.17,-1.26,-12,3.62,-8.33
O=P(O)(O)C(O)(Cn1ccnc1)P(=O)(O)O [Zoledronic Acid (hydrate)],-0.91,-0.172,2.53,0.128,6.76
N#Cc1cc(NC(=O)C(=O)O)c(Cl)c(NC(=O)C(=O)O)c1 [Lodoxamide],4.92,3.04,-7.99,1.72,1.61
CCCC(CCC)C(=O)O [Valproic Acid (sodium salt)],1.2,1.47,-1.97,-8.1,3.32
Cn1cnc([N+](=O)[O-])c1Sc1ncnc2[nH]cnc12 [Azathioprine],-3.13,3.25,-3.18,4.62,1.19
C[C@]12CCC(=O)C=C1CC[C@@H]1[C@@H]2[C@@H](O)C[C@@]2(C)[C@H]1CC[C@]2(O)C(=O)CO [Hydrocortisone],1.87,0.52,14.7,1.82,9.96
CCOC(=O)C1=C(COCCN)NC(C)=C(C(=O)OC)C1c1ccccc1Cl (stereo not given) [Amlodipine],4.37,-5.58,1.69,0.668,7.23
CC[C@H](C)C(=O)O[C@H]1C[C@H](O)C=C2C=C[C@H](C)[C@H](CC[C@@H](O)C[C@@H](O)CC(=O)O)[C@H]21 [Pravastatin (sodium salt)],1.5,5.8,9.55,-2.28,1.82
O=c1[nH]c2ccccc2n1CCN1CCN(c2cccc(C(F)(F)F)c2)CC1 [Flibanserin],17.7,11.6,9.81,-4.3,-0.569
Cc1nc2c([nH]1)-c1ccccc1N(C(=O)c1ccc(NC(=O)c3ccccc3-c3ccccc3)cc1)CC2 [Conivaptan (hydrochloride)],12.9,4.28,-10.7,3.17,-0.877
O=C1CCCC(=O)C1C(=O)c1ccc(C(F)(F)F)cc1[N+](=O)[O-] [Nitisinone],-4.15,-6.23,19.7,-0.151,0.618
CC#CC(=O)N1CCC[C@H]1c1nc(-c2ccc(C(=O)Nc3ccccn3)cc2)c2c(N)nccn12 [Acalabrutinib],2.39,12.9,10.5,5,-2.56
COc1cc(CNC(=O)CCCC/C=C/C(C)C)ccc1O [Capsaicin],12.5,8.06,-6.37,-0.624,5.27

SMILES,difference in excitability [1],difference in startle response [2],difference in activity during first hour [3],difference in habituation to acoustic stimuli [4],difference [5]
CCC(=O)O[C@]1(C(=O)CCl)[C@@H](C)C[C@H]2[C@@H]3C[C@H](F)C4=CC(=O)C=C[C@]4(C)[C@@]3(F)[C@@H](O)C[C@@]21C [Halobetasol Propionate],12.1,1.54,3.96,-4.09,3.99
CC(=O)O[C@]1(C(C)=O)CC[C@H]2[C@@H]3CCC4=CC(=O)CCC4=C3[C@@H](c3ccc(N(C)C)cc3)C[C@@]21C [Ulipristal Acetate],4.89,-8.5,-5.48,5.46,-10.6
CC(C)c1nc(CN(C)C(=O)N[C@H](C(=O)N[C@@H](Cc2ccccc2)C[C@H](O)[C@H](Cc2ccccc2)NC(=O)OCc2cncs2)C(C)C)cs1 [Ritonavir],-4.63,0.564,2.31,6.79,1.78
COc1ccc2[nH]c([S@@+]([O-])Cc3ncc(C)c(OC)c3C)nc2c1 [Esomeprazole Magnesium],8.33,7.11,4.64,-0.745,5.95
CC1(C)S[C@@H]2[C@H](NC(=O)[C@H](N)c3ccccc3)C(=O)N2[C@H]1C(=O)O [Ampicillin (sodium salt)],2.42,0.739,-2.5,-4.92,-2.47
CCCC1O[C@@H]2C[C@H]3[C@@H]4CCC5=CC(=O)C=C[C@]5(C)[C@H]4[C@@H](O)C[C@]3(C)[C@]2(C(=O)CO)O1 (stereo not given in full) [Budesonide],4.9,-3.47,4.24,-2.87,12.5
CCCCCN(C)CCC(O)(P(=O)(O)O)P(=O)(O)O [Ibandronate (sodium hydrate)],-4.51,1.53,-2.16,7.06,-0.0828
C[C@@H]1NC(=O)[C@@H](N)CNC(=O)[C@H](C2CCNC(=N)N2)NC(=O)/C(=C/NC(N)=O)NC(=O)[C@H](CNC(=O)CC(N)CCCN)NC1=O.N=C1NCC[C@H]([C@@H]2NC(=O)/C(=C/NC(N)=O)NC(=O)[C@H](CNC(=O)C[C@@H](N)CCCN)NC(=O)[C@H](CO)NC(=O)[C@@H](N)CNC2=O)N1 [Capreomycin (sulfate)],19.5,3.05,-0.814,2.2,3.54
Cc1[nH]cnc1CN1CCc2c(c3ccccc3n2C)C1=O [Alosetron (hydrochloride)],-3.91,3.08,8.78,3.46,8.63
CC(C)[C@H](N)C(=O)OCCOCn1cnc2c(=O)[nH]c(N)nc21 [L-Valacyclovir (hydrochloride)],6.67,6.55,5.61,-8.71,-5.74
Cc1c(C(=O)Nc2ccc(N3C[C@@H](C)O[C@@H](C)C3)nc2)cccc1-c1ccc(OC(F)(F)F)cc1 [LDE225 (phosphate)],13,-4.4,-2.84,-4.9,3.16
C[C@]12C=CC(=O)C=C1CC[C@@H]1[C@@H]2[C@@H](O)C[C@@]2(C)[C@H]1CC[C@]2(O)C(=O)CO [Prednisolone],1.41,3.42,13.7,0.15,7.45
CCCCC[C@H](O)/C=C/[C@H]1[C@H](O)CC(=O)[C@@H]1CCCCCCC(=O)O [Prostaglandin E1],15.5,-3.01,-8.7,-1.03,0.226
CCN1C(=O)NC(c2ccccc2)C1=O (stereo not given) [Ethotoin],-4.35,11.7,-2.99,0.909,-3.6
Cn1nnc2c(C(N)=O)ncn2c1=O [Temozolomide],-3.41,0.671,-3.71,1.66,5.77
CC(C)CN(C[C@@H](OP(=O)(O)O)[C@H](Cc1ccccc1)NC(=O)O[C@H]1CCOC1)S(=O)(=O)c1ccc(N)cc1 [Fosamprenavir (calcium salt)],0.179,4.76,22.4,-2.19,5.16
Cc1c(-c2ccc(O)cc2)n(Cc2ccc(OCCN3CCCCCC3)cc2)c2ccc(O)cc12 [Bazedoxifene (acetate)],9.87,1.08,-9.97,-5.25,-3.93
Cc1cccc(Nc2ccncc2S(=O)(=O)NC(=O)NC(C)C)c1 [Torasemide],6.87,-10.7,6.15,-5.49,-5.29
C[C@@H](CN1CC(=O)NC(=O)C1)N1CC(=O)NC(=O)C1 [Dexrazoxane],5.16,0.825,-0.0194,3.65,4.12
CC(=O)OCC(=O)[C@@]1(O)CC[C@H]2[C@@H]3CCC4=CC(=O)CC[C@]4(C)[C@@]3(F)[C@@H](O)C[C@@]21C [Fludrocortisone Acetate],-4.21,4.97,-1.84,0.633,1.96
C[C@@H](c1ncncc1F)[C@](O)(Cn1cncn1)c1ccc(F)cc1F [Voriconazole],4.54,3.6,-18.9,3.51,5.07
Cc1ccc(/C(=C\CN2CCCC2)c2cccc(/C=C/C(=O)O)n2)cc1 [Acrivastine],1.28,-0.645,0.462,0.73,-3.37
CN(C)[C@@H]1C(O)=C(C(N)=O)C(=O)[C@@]2(O)C(O)=C3C(=O)c4c(O)cccc4[C@@](C)(O)[C@H]3[C@H](O)[C@@H]12 [Oxytetracycline],-1.74,-1.21,20.6,5.81,-0.914
CN(C)c1nc(N(C)C)nc(N(C)C)n1 [Altretamine],-0.899,-2.53,-6.9,-1.7,0.893
